Experimental data taken from PubChem BioAssay AID1159580 (chemical genetic matrix, 2015).
Several values for one entry are separate records, joined by “and”; a condition that tells them apart may be missing. Equal entries are not always repeated. About 2,000 (36%) of roughly 5,500 compounds were called active. Another 18% or so got no clear call; they are omitted. Rule as the data show it: active = normalized growth mostly below about 0.91 (no sharp cut-off); inconclusive = no clear call, values can overlap the other calls; inactive = mostly above about 0.92. The list shows a part of the results.

Test: chemical genetic growth profiling, strain panel (AID 1159580);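 also: tested at 20 µM; growth read once vehicle control cultures reached saturation at 30 °C; 1 = growth at the plate median or of vehicle wells; lower values mean less growth of the strain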
Conditions: S. cerevisiae deletion strains, growth OD

Measured: normalized growth

C=CCN1CC[C@]23c4c5ccc(O)c4OC2C(=O)CC[C@@]3(O)[C@H]1C5 (stereo partly specified)
inactive: locus YAL013W, strain DEP1, active compounds read low 1.01 | locus YAL021C, strain ccr4, active compounds read low 0.935 | locus YAL026C, strain drs2, active compounds read low 0.979 | locus YAL030W, strain snc1, active compounds read low 0.974 | locus YBL061C, strain skt5, active compounds read low 0.978 | locus YBR009C, strain hhf1, active compounds read low 0.987 | locus YBR021W, strain FUR4, active compounds read low 1.01 | locus YBR023C, strain chs3, active compounds read low 0.972 | locus YBR171W, strain sec66, active compounds read low 0.974 | locus YBR229C, strain ROT2, active compounds read low 1 | locus YBR231C, strain swc5, active compounds read low 0.969 | locus YBR279W, strain paf1, active compounds read low 0.955 | locus YCL011C, strain gbp2, active compounds read low 0.941 | locus YCL016C, strain dcc1, active compounds read low 0.986 | locus YCL029C, strain bik1, active compounds read low 0.996 | locus YCL061C, strain MRC1, active compounds read low 0.979 | locus YCL069W, strain vba3, active compounds read low 0.946 | locus YCR088W, strain abp1, active compounds read low 0.98 | locus YDL005C, strain med2, active compounds read low 0.943 | locus YDL035C, strain GPR1, active compounds read low 1.02 | locus YDL040C, strain nat1, active compounds read low 0.967 | locus YDL074C, strain BRE1, active compounds read low 1.05 | locus YDL101C, strain DUN1, active compounds read low 1.02 | locus YDL134C, strain PPH21, active compounds read low 1 | locus YDL185W, strain tfp1, active compounds read low 1.01 | locus YDL192W, strain arf1, active compounds read low 0.988 | locus YDR001C, strain nth1, active compounds read low 0.971 | locus YDR069C, strain doa4, active compounds read low 0.943 | locus YDR101C, strain arx1, active compounds read low 0.989 | locus YDR137W, strain rgp1, active compounds read low 0.959 | locus YDR150W, strain NUM1, active compounds read low 1 | locus YDR159W, strain sac3, active compounds read low 0.962 | locus YDR162C, strain NBP2, active compounds read low 1.01 | locus YDR195W, strain ref2 0.955 | locus YDR297W, strain sur2, active compounds read low 0.962 | locus YDR318W, strain mcm21, active compounds read low 1 | locus YDR334W, strain swr1, active compounds read low 0.95 | locus YDR335W, strain msn5, active compounds read low 0.974 | locus YDR388W, active compounds read low 1 | locus YDR392W, strain spt3, active compounds read low 0.877 | locus YDR502C, strain sam2, active compounds read low 0.984 | locus YEL003W, strain gim4, active compounds read low 0.936 | locus YEL037C, strain rad23, active compounds read low 0.954 | locus YEL061C, strain CIN8 (second series), active compounds read low 0.962 | locus YEL061C, strain CIN8, active compounds read low 1.01 | locus YER015W, strain faa2, active compounds read low 0.97 | locus YER016W, strain bim1, active compounds read low 0.972 | locus YER110C, active compounds read low 0.992 | locus YER111C, strain swi4, active compounds read low 0.97 | locus YER155C, strain BEM2 (second series), active compounds read low 0.979 | locus YER155C, strain BEM2, active compounds read low 1.01 | locus YER167W, strain BCK2, active compounds read low 0.989 | locus YFR010W, strain ubp6, active compounds read low 0.953 | locus YGL078C, strain dbp3, active compounds read low 1 | locus YGL086W, strain mad1, active compounds read low 0.993 | locus YGL167C, strain pmr1, active compounds read low 0.961 | locus YGL173C, strain kem1, active compounds read low 0.971 | locus YGL227W, strain vid30, active compounds read low 0.97 | locus YGL240W, strain doc1, active compounds read low 0.961 | locus YGL248W, strain PDE1, active compounds read low 1.01 | locus YGL253W, strain hxk2, active compounds read low 0.974 | locus YGR078C, strain PAC10, active compounds read low 1.03 | locus YGR135W, strain pre9, active compounds read low 0.99 | locus YGR229C, strain SMI1, active compounds read low 1 | locus YGR252W, strain gcn5, active compounds read low 0.997 | locus YHR013C, strain ard1, active compounds read low 0.926 | locus YHR027C, strain rpn1, active compounds read low 0.97 | locus YHR030C, strain SLT2, active compounds read low 1 and 0.989 | locus YHR079C, strain IRE1 (second series), active compounds read low 1 | locus YHR094C, strain hxt1, active compounds read low 1 | locus YHR129C, strain ARP1, active compounds read low 1.01 | locus YHR142W, strain chs7, active compounds read low 0.946 | locus YHR200W, strain rpn10, active compounds read low 0.998 | locus YIL066C, strain RNR3, active compounds read low 1.01 | locus YIL073C, strain SPO22, active compounds read low 1.02 | locus YIL125W, strain kgd1, active compounds read low 0.997 | locus YIR030C, strain dcg1, active compounds read low 0.997 | locus YJL092W, strain hpr5, active compounds read low 0.957 | locus YJL095W, strain BCK1 (second series), active compounds read low 0.978 | locus YJL095W, strain BCK1, active compounds read low 1.02 and 1 | locus YJL115W, strain asf1, active compounds read low 0.957 | locus YJL129C, strain trk1, active compounds read low 0.917 | locus YJL134W, strain LCB3, active compounds read low 1.01 | locus YJL154C, strain vps35, active compounds read low 0.971 | locus YJL164C, strain tpk1, active compounds read low 0.984 | locus YJL166W, strain qcr8, active compounds read low 0.959 | locus YJL168C, strain set2, active compounds read low 1 | locus YJL187C, strain SWE1 (second series), active compounds read low 1.03 | locus YJL187C, strain SWE1, active compounds read low 0.964 | locus YJR043C, strain POL32, active compounds read low 1.03 | locus YJR066W, strain TOR1, active compounds read low 0.949
